PubChem BioAssay AID1159580 (chemical genetic matrix, 2015)
“And” between values parts separate entries of the source, which are not always exact repeats. Equal values may be shown once. The campaign covered roughly 5,500 compounds. About 2,000 (36%) were called active. Inconclusive results (about 18%) are left out. Cut-off read from the data, not from the text of the source: active = normalized growth mostly below about 0.91 (no sharp cut-off); inconclusive = no clear call, values can overlap the other calls; inactive = mostly above about 0.92. Some of the results follow.

Experiment: chemical genetic growth profiling, strain panel (AID 1159580);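 note: tested at 20 µM; growth read once vehicle control cultures reached saturation at 30 °C; 1 = growth at the plate median or of vehicle wells; lower values mean less growth of the strain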
Settings: S. cerevisiae deletion strains, growth OD

SMILES: Cc1cc(/C=C/c2ccc3cc(N(C)C)ccc3[n+]2C)c(C)n1-c1ccccc1
- normalized growth (locus YAL013W, strain DEP1, stronger effect = lower value): 0.987 (inactive)
- normalized growth (locus YAL021C, strain ccr4, stronger effect = lower value): 0.507 (active)
- normalized growth (locus YAL026C, strain drs2, stronger effect = lower value): 0.924 (inactive)
- normalized growth (locus YAL030W, strain snc1, stronger effect = lower value): 0.954 (inactive)
- normalized growth (locus YBL061C, strain skt5, stronger effect = lower value): 0.927 (inactive)
- normalized growth (locus YBR009C, strain hhf1, stronger effect = lower value): 0.922 (inactive)
- normalized growth (locus YBR021W, strain FUR4, stronger effect = lower value): 0.668 (active)
- normalized growth (locus YBR023C, strain chs3, stronger effect = lower value): 0.96 (inactive)
- normalized growth (locus YBR171W, strain sec66, stronger effect = lower value): 1.04 (inactive)
- normalized growth (locus YBR229C, strain ROT2, stronger effect = lower value): 1 (inactive)
- normalized growth (locus YBR231C, strain swc5, stronger effect = lower value): 0.74 (active)
- normalized growth (locus YBR279W, strain paf1, stronger effect = lower value): 0.882 (active)
- normalized growth (locus YCL011C, strain gbp2, stronger effect = lower value): 0.837 (active)
- normalized growth (locus YCL016C, strain dcc1, stronger effect = lower value): 0.912 (active)
- normalized growth (locus YCL029C, strain bik1, stronger effect = lower value): 0.998 (inactive)
- normalized growth (locus YCL061C, strain MRC1, stronger effect = lower value): 0.93 (inactive)
- normalized growth (locus YCL069W, strain vba3, stronger effect = lower value): 0.995 (inactive)
- normalized growth (locus YCR088W, strain abp1, stronger effect = lower value): 0.978 (inactive)
- normalized growth (locus YDL005C, strain med2, stronger effect = lower value): 1.03 (inactive)
- normalized growth (locus YDL035C, strain GPR1, stronger effect = lower value): 0.525 (active)
- normalized growth (locus YDL040C, strain nat1, stronger effect = lower value): 1 (inactive)
- normalized growth (locus YDL074C, strain BRE1, stronger effect = lower value): 0.653 (active)
- normalized growth (locus YDL101C, strain DUN1, stronger effect = lower value): 0.744 (active)
- normalized growth (locus YDL134C, strain PPH21, stronger effect = lower value): 0.615 (active)
- normalized growth (locus YDL185W, strain tfp1, stronger effect = lower value): 1 (inactive)
- normalized growth (locus YDL192W, strain arf1, stronger effect = lower value): 0.987 (inactive)
- normalized growth (locus YDR001C, strain nth1, stronger effect = lower value): 1.01 (inactive)
- normalized growth (locus YDR069C, strain doa4, stronger effect = lower value): 0.989 (inactive)
- normalized growth (locus YDR101C, strain arx1, stronger effect = lower value): 0.986 (inactive)
- normalized growth (locus YDR137W, strain rgp1, stronger effect = lower value): 0.834 (active)
- normalized growth (locus YDR159W, strain sac3, stronger effect = lower value): 1.04 (inactive)
- normalized growth (locus YDR162C, strain NBP2, stronger effect = lower value): 0.232 (active)
- normalized growth (locus YDR195W, strain ref2): 1.25 [resistant] (active)
- normalized growth (locus YDR297W, strain sur2, stronger effect = lower value): 0.961 (inactive)
- normalized growth (locus YDR318W, strain mcm21, stronger effect = lower value): 0.946 (inactive)
- normalized growth (locus YDR334W, strain swr1, stronger effect = lower value): 0.843 (active)
- normalized growth (locus YDR335W, strain msn5, stronger effect = lower value): 0.953 (inactive)
- normalized growth (locus YDR388W, stronger effect = lower value): 0.989 (inactive)
- normalized growth (locus YDR392W, strain spt3, stronger effect = lower value): 0.782 (inactive)
- normalized growth (locus YDR502C, strain sam2, stronger effect = lower value): 0.943 (inactive)
- normalized growth (locus YEL003W, strain gim4, stronger effect = lower value): 0.949 (inactive)
- normalized growth (locus YEL037C, strain rad23, stronger effect = lower value): 0.915 (active)
- normalized growth (locus YEL061C, strain CIN8 (second series), stronger effect = lower value): 1 (inactive)
- normalized growth (locus YEL061C, strain CIN8, stronger effect = lower value): 0.879 (active)
- normalized growth (locus YER015W, strain faa2, stronger effect = lower value): 0.736 (active)
- normalized growth (locus YER016W, strain bim1, stronger effect = lower value): 0.992 (inactive)
- normalized growth (locus YER110C, stronger effect = lower value): 1.02 (inactive)
- normalized growth (locus YER111C, strain swi4, stronger effect = lower value): 1.05 (inactive)
- normalized growth (locus YER155C, strain BEM2 (second series), stronger effect = lower value): 0.727 (active)
- normalized growth (locus YER155C, strain BEM2, stronger effect = lower value): 1.03 (inactive)
- normalized growth (locus YER167W, strain BCK2, stronger effect = lower value): 0.825 (active)
- normalized growth (locus YFR010W, strain ubp6, stronger effect = lower value): 0.989 (inactive)
- normalized growth (locus YGL078C, strain dbp3, stronger effect = lower value): 1.02 (inactive)
- normalized growth (locus YGL086W, strain mad1, stronger effect = lower value): 0.889 (active)
- normalized growth (locus YGL167C, strain pmr1, stronger effect = lower value): 1.01 (inactive)
- normalized growth (locus YGL173C, strain kem1, stronger effect = lower value): 0.974 (inactive)
- normalized growth (locus YGL227W, strain vid30, stronger effect = lower value): 1.04 (inactive)
- normalized growth (locus YGL240W, strain doc1, stronger effect = lower value): 0.962 (inactive)
- normalized growth (locus YGL248W, strain PDE1, stronger effect = lower value): 0.65 (active)
- normalized growth (locus YGL253W, strain hxk2, stronger effect = lower value): 0.684 (active)
- normalized growth (locus YGR078C, strain PAC10, stronger effect = lower value): 0.776 (active)
- normalized growth (locus YGR135W, strain pre9, stronger effect = lower value): 0.808 (active)
- normalized growth (locus YGR252W, strain gcn5, stronger effect = lower value): 0.606 (active)
- normalized growth (locus YHR013C, strain ard1, stronger effect = lower value): 0.662 (active)
- normalized growth (locus YHR027C, strain rpn1, stronger effect = lower value): 0.83 (active)
- normalized growth (locus YHR030C, strain SLT2, stronger effect = lower value): 0.815 (active) and 1.02 (inactive)
- normalized growth (locus YHR079C, strain IRE1 (second series), stronger effect = lower value): 1 (inactive)
- normalized growth (locus YHR079C, strain IRE1, stronger effect = lower value): 1.04 (inactive)
- normalized growth (locus YHR094C, strain hxt1, stronger effect = lower value): 1.01 (inactive)
- normalized growth (locus YHR129C, strain ARP1, stronger effect = lower value): 0.904 (active)
- normalized growth (locus YHR142W, strain chs7, stronger effect = lower value): 1 (inactive)
- normalized growth (locus YHR200W, strain rpn10, stronger effect = lower value): 0.857 (active)
- normalized growth (locus YIL066C, strain RNR3, stronger effect = lower value): 0.87 (inactive)
- normalized growth (locus YIL073C, strain SPO22, stronger effect = lower value): 0.278 (active)
- normalized growth (locus YIL125W, strain kgd1, stronger effect = lower value): 1.03 (inactive)
- normalized growth (locus YIR030C, strain dcg1, stronger effect = lower value): 1 (inactive)
- normalized growth (locus YJL092W, strain hpr5, stronger effect = lower value): 0.893 (active)
- normalized growth (locus YJL095W, strain BCK1 (second series), stronger effect = lower value): 1.01 (inactive)
- normalized growth (locus YJL095W, strain BCK1, stronger effect = lower value): 0.876 (inactive) and 1.02 (inactive)
- normalized growth (locus YJL115W, strain asf1, stronger effect = lower value): 1.01 (inactive)
- normalized growth (locus YJL129C, strain trk1, stronger effect = lower value): 0.373 (active)
- normalized growth (locus YJL134W, strain LCB3, stronger effect = lower value): 1 (inactive)
- normalized growth (locus YJL154C, strain vps35, stronger effect = lower value): 1.01 (inactive)
- normalized growth (locus YJL164C, strain tpk1, stronger effect = lower value): 0.92 (inactive)
- normalized growth (locus YJL166W, strain qcr8, stronger effect = lower value): 0.955 (inactive)
- normalized growth (locus YJL168C, strain set2, stronger effect = lower value): 0.984 (inactive)
- normalized growth (locus YJL187C, strain SWE1 (second series), stronger effect = lower value): 0.88 (inactive)
- normalized growth (locus YJR043C, strain POL32, stronger effect = lower value): 0.651 (active)
